AmpC inh no det: blocks E. coli AmpC beta-lactamase in absence of detergent | P00811 | AmpC nitrocefin hydrolysis, absorbance 480 nm, no detergent | Potency, µM (doses to about 28.7 µM), for inactives: at the top dose activity change, negative = inhibition | hit rate 1.8% among 71,000; further: % of control where 0% means no effect
Target sequence (P00811 whole entry, looked up): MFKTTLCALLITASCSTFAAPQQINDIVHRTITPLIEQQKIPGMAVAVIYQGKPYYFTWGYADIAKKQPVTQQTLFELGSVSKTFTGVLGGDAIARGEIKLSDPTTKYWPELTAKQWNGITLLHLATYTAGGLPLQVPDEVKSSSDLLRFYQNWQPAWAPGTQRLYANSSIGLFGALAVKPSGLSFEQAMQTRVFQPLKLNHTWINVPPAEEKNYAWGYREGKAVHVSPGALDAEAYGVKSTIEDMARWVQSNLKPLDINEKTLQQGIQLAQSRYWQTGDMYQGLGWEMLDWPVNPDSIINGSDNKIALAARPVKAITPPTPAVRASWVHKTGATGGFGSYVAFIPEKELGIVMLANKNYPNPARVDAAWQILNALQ
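AmpC, 20 mM phosphate pH 7.0; 15 min cpd preinc, RT; start with nitrocefin (800 uM stock); A480 kinetic read, 20 s intervals, 4 min. No-enzyme wells = negative control.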
AmpC inh det: AmpC beta-lactamase inhibition, detergent assay; purified AmpC, nitrocefin hydrolysis with detergent; Potency, µM (doses to about 28.7 µM), inactives show at the top dose activity change, negative = inhibition; hit rate 0.09% among 71,000; AID 584; active means well fitted curve in the direction sought with a large enough effect; inconclusive means small, poorly fitted or top-dose-only effect; further: on the % scale 0 is the no-effect control and ±100 the full control effect
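E. coli AmpC (5.3 nM) in 20 mM phosphate pH 7.0 with 0.01% Triton X-100, preincubated 15 min RT with compound; nitrocefin (2 uL of 800 uM stock) hydrolysis followed by 480 nm absorbance every 20 s over 4 min.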
Anthrax LT inh: blocks cellular internalization of anthrax lethal toxin | Cells, anthrax lethal toxin internalization, FRET ratio (460/530) | Potency, µM (doses to about 40 µM), for inactives: at the top dose activity change, negative = inhibition, usual class: inhibitors | hit rate 0.67% among 70,000 | AID 912; further: on the % scale 0 is the no-effect control and ±100 the full control effect; nearly all actives have a fitted effect of over 50% in size
SmPrx2 inh: inhibitors of Schistosoma mansoni peroxiredoxin 2; S. mansoni Prx2 activity coupled to TGR/GSH (TGR is thioredoxin glutathione reductase), NADPH fluorescence loss, qHTS; Potency, µM; hit rate 0.07% among 65,000
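qHTS, coupled TGR/Prx2 format; 15 min compound preincubation at RT; reaction started with H2O2 (2.5 mM aliquot); kinetic NADPH fluorescence decrease, ex 365/em 450 nm.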
* = called active by the depositor; ! = a repeat was not active; [ ] = another dose, or the depositor's remark. Shown are actives, neighbours in structure and some others; about 2.4% of the full set was active somewhere. Unless noted, the call rests on the fitted dose curve. Potency means the concentration at half of the fitted maximal effect.

How did c1ccc(-c2cccc(N3CC4(CCNCC4)C3)c2)cc1 do in these assays?
AmpC inh no det: 70%; AmpC inh det: 0%; Anthrax LT inh: -13%; SmPrx2 inh: >57

Results for Cc1ccccc1C1CC(c2ccc(Br)cc2)Nc2nc(N)nn21 (stereo unspecified) ?
AmpC inh no det: 97%; AmpC inh det: 12%; Anthrax LT inh: -15%; SmPrx2 inh: >57

What do the screens show for `CN1CCN(c2ncc3ncc(=O)n(CCC#N)c3n2)CC1`?
AmpC inh no det: 5%; AmpC inh det: -1%; Anthrax LT inh: -10%; SmPrx2 inh: >57

What do the screens show for `CC(C)N(Cc1nc(-c2ccccc2)no1)C(=O)CN(C)S(=O)(=O)c1ccccc1`?
AmpC inh no det: 73%; AmpC inh det: -3%; Anthrax LT inh: -15%; SmPrx2 inh: >57

Results for O[C@H](CN1CC1)[C@@H](O)CN1CC1 ?
AmpC inh no det: 1%[5.75 µM]; AmpC inh det: 2%[5.75 µM]; Anthrax LT inh: -7%[8 µM]; SmPrx2 inh: >57

Results for CCCc1cc(C(=O)Nc2ccc(C)cc2)no1 ?
AmpC inh no det: 4µM*[single pt active]; AmpC inh det: 16%; Anthrax LT inh: inconclusive; SmPrx2 inh: >57

Results for Cc1nc2ccc(S(=O)(=O)NC(C(=O)NC3CCCC3)C(C)C)cc2s1 (stereo unspecified) ?
AmpC inh no det: 4µM*[single pt active]; AmpC inh det: 7%; Anthrax LT inh: 5%; SmPrx2 inh: >57

How did CC(C)Cc1cc(C(=O)Nc2ccc(F)cc2F)no1 do in these assays?
AmpC inh no det: 4µM*[single pt active]; AmpC inh det: 11%; Anthrax LT inh: -14%; SmPrx2 inh: >57

Results for O=C(NCCN1CCc2ccccc2C1)Nc1ccc(F)cc1 ?
AmpC inh no det: 4µM*[single pt active]; AmpC inh det: 5%; Anthrax LT inh: inconclusive; SmPrx2 inh: >57

How did Cc1ccccc1N1C(=O)c2ccccc2C1Nc1cccnc1 (stereo unspecified) do in these assays?
AmpC inh no det: 4µM*[single pt active]; AmpC inh det: 13%; Anthrax LT inh: -3%; SmPrx2 inh: >57

How did CCOc1ccc2nc(NC(=O)CN3CCC(n4nnc5cc(F)ccc54)CC3)sc2c1 do in these assays?
AmpC inh no det: 52%; AmpC inh det: -5%; Anthrax LT inh: 13µM*; SmPrx2 inh: >57

Results for NCCC[C@@H](CC(=O)N[C@@H]1CCNC[C@H]1C(=O)N[C@H](CC(=O)N[C@@H](CCC(=O)O)CC(=O)O)Cc1c[nH]c2ccccc12)NC(=O)C[C@H](CO)NC(=O)[C@@H]1CCCC[C@H]1N ?
AmpC inh no det: 17%; AmpC inh det: 16%; Anthrax LT inh: -16%; SmPrx2 inh: >57

Results for CCOC(=O)C1CCCN(CCC(=O)Nc2cccc(F)c2)C1 (stereo unspecified) ?
AmpC inh no det: -3%; AmpC inh det: 9%; Anthrax LT inh: -20%; SmPrx2 inh: >57

What do the screens show for `Cc1nc(C)c(-c2csc(NCc3ccco3)n2)s1`?
AmpC inh no det: 8%; AmpC inh det: 1%; Anthrax LT inh: -2%; SmPrx2 inh: >57

Results for COc1ccccc1-c1cncnc1NCc1ccccc1 ?
AmpC inh no det: 4%; AmpC inh det: 7%; Anthrax LT inh: 8%; SmPrx2 inh: >57

What do the screens show for `O=C(NCCN1CCCC1)C1(S(=O)(=O)c2ccc(Cl)cc2)CC1`?
AmpC inh no det: -4%; AmpC inh det: -4%; Anthrax LT inh: -1%; SmPrx2 inh: >57

Results for CCc1cc(=O)oc2cc(C)cc(O)c12 ?
AmpC inh no det: 4µM*[single pt active]; AmpC inh det: 9%; Anthrax LT inh: -3%; SmPrx2 inh: >57

Results for COc1ccc(C(C)N2CC34C=CC(O3)C(C(=O)OCC(C)C)C4C2=O)cc1 (stereo unspecified) ?
AmpC inh no det: 4µM*[single pt active]; AmpC inh det: 15%; Anthrax LT inh: -9%; SmPrx2 inh: >57

What do the screens show for `O=c1nc2s/c(=C\c3ccco3)c(=O)n2nc1Cc1ccc(F)cc1`?
AmpC inh no det: 10µM*[single pt active]; AmpC inh det: -5%; Anthrax LT inh: -15%; SmPrx2 inh: >57

What do the screens show for `COc1ccc(-c2nc3cnc(Nc4cccc(OC)c4)nc3n(Cc3cccs3)c2=O)cc1`?
AmpC inh no det: 4%; AmpC inh det: -2%; Anthrax LT inh: inconclusive; SmPrx2 inh: >57

Results for CCN(CC)CCOc1c(Br)ccc2c1sc1nc3n(c(=O)c12)CCC3 ?
AmpC inh no det: 24%; AmpC inh det: -2%; Anthrax LT inh: 7.9µM*

Results for Cc1ccccc1C1CC(c2ccc(F)cc2)Nc2nc(N)nn21 (stereo unspecified) ?
AmpC inh no det: 4µM*[single pt active]; AmpC inh det: 12%; Anthrax LT inh: inconclusive; SmPrx2 inh: >57

How did Cc1nc(NC2CCCCC2)c2nc(-c3ccccc3)n(CCN3CCCCC3)c2n1 do in these assays?
AmpC inh no det: 138%; AmpC inh det: 12%; Anthrax LT inh: inconclusive

Results for CCCCOC(=O)C1C2C=CC3(CN(CCc4ccccc4)C(=O)C13)O2 (stereo unspecified) ?
AmpC inh no det: 4µM*[single pt active]; AmpC inh det: 12%; Anthrax LT inh: 15%; SmPrx2 inh: >57

Results for CC1=CC(=O)NP(=O)(Oc2ccc3ccccc3c2)N1 (stereo unspecified) ?
AmpC inh no det: -13%; AmpC inh det: 5%; Anthrax LT inh: inconclusive; SmPrx2 inh: 0.57*

Results for O=C(Nc1cccc(-c2cn3cccnc3n2)c1)c1ccc(Br)o1 ?
AmpC inh no det: -2%; AmpC inh det: -4%; Anthrax LT inh: -25%; SmPrx2 inh: >57

Results for CCN1C(=O)[C@H]2[C@H]3[C@H](O)[C@H](O)C/C(=N/O[C@@H](C)c4cn([C@H]5COC[C@H]5O)nn4)[C@@H]3CC[C@@H]2C1=O ?
Anthrax LT inh: -9%[8 µM]

How did C[C@@H]1[C@H]2CC[C@@H]3[C@@H]4CC=C5C[C@@H](N(C)C)CC[C@]5(C)[C@@H]4CC[C@@]32CN1C do in these assays?
AmpC inh no det: 13%[12.8 µM]; AmpC inh det: -1%[12.8 µM]; Anthrax LT inh: 4µM*; SmPrx2 inh: >57

How did O=C(C1CCC(CNc2c(N3CCCCC3)c(=O)c2=O)CC1)N1CCN(c2ccccn2)CC1 (stereo unspecified) do in these assays?
AmpC inh no det: 4µM*[single pt active]; AmpC inh det: 11%; Anthrax LT inh: -1%; SmPrx2 inh: >57

What do the screens show for `CCCCCCCC1=CC2=CC(=O)C(C)(O)C(=O)C2=CN1CCCC` (stereo unspecified)?
Anthrax LT inh: -4%[8 µM]

Results for CN(CC(=O)N1CCc2ccccc2C1)S(=O)(=O)c1ccc2c(c1)c(=O)n(C)c(=O)n2C ?
AmpC inh no det: 4µM*[single pt active]; AmpC inh det: 13%; Anthrax LT inh: 1%; SmPrx2 inh: >57

How did Nc1nc2ccc(Oc3ccccc3)cc2s1 do in these assays?
AmpC inh no det: -13%; AmpC inh det: -2%; Anthrax LT inh: -22%; SmPrx2 inh: >57

What do the screens show for `O=C(Cn1c(-c2ccccc2)noc1=O)Nc1ccc(N2CCCCCC2)cc1`?
AmpC inh no det: 13µM*; AmpC inh det: -2%; Anthrax LT inh: inconclusive; SmPrx2 inh: >57
